# Measured values reported in PubChem BioAssay (NCI).
# The panel holds about 83,000 compounds, 20% with a hit somewhere; the sample as a whole holds those more often.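 Treatment: one concentration, 48 hours, 96-well format. Scoring: percent growth, with anything below 10 considered active.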 Unmarked numbers belong to inactive results. Calls of active or inactive are those of the source.
# Test system: SN12C renal
# Test: NCI-60 one-dose screen, 48 h (100 = growth as untreated, 0 = no growth, -100 = all killed)
# Settings: 10 µM unless noted
row,SMILES,growth
1,Fc1ccc(C2CC(c3cccc(Nc4ccncc4)c3)=NN2c2ccccc2)cc1 (stereo not drawn),75.8%
2,COc1ccc2c(c1)OC1=C(C(=O)OC1)C2c1cc(OC)c(OC)c(OC)c1 (stereo not drawn),47.7%
3,COc1ccncc1C#Cc1cncc(C(=O)Nc2ccc(CN3CCN(C)CC3)c(C(F)(F)F)c2)c1,17.7%
4,Clc1cc(Cl)cc(N2N=C(c3cccc(Nc4ccncc4)c3)CC2c2ccc(Br)cc2)c1 (stereo not drawn),58.3%
5,CN1CCN(C(=O)[C@]2(C)CC[C@]3(C)CC[C@]4(C)C(=CC(=O)[C@@H]5[C@@]6(C)CCC(=O)NC(C)(C)[C@@H]6CC[C@]54C)[C@@H]3C2)CC1,90.4%
6,COc1ccc(-c2nc(SCC(C)C)nc(N/N=C(/C)c3ccc(OC)c(OC)c3)c2C#N)cc1,76.1%
7,CC(=O)NCCCS(=O)(=O)O,88.3%
8,COc1cc2nc(-c3ccc(C#N)cc3)[nH]c(=O)c2cc1OC,91.7%
9,O=C1Nc2c(ccc(Cl)c2Cl)/C1=C/c1ccccn1,97%
10,CN1CCN(c2ccc(NC3=C(Cl)C(=O)c4ncccc4C3=O)cc2C#N)CC1,25.5%
11,COc1ccc(NS(=O)(=O)c2ccc(C)cc2)c([N+](=O)[O-])c1,88.2%
12,Cc1ccc(C2CC(c3cccc(Nc4ccncc4)c3)=NN2c2ccccc2)cc1 (stereo not drawn),-93.1% (active)
13,COc1cc(-c2nc3occn3c2-c2ccnc(NCCNS(=O)(=O)c3ccc(Cl)cc3)n2)ccc1F,71.5%
14,C[C@]12CCc3nc(Nc4cccc(O)c4)sc3C1=CC[C@@H]1[C@@H]2CC[C@]2(C)/C(=N\NC(N)=S)CC[C@@H]12,30.7%
15,CCN(CC)CCCC(C)Nc1cc(-c2cccc(OC(F)(F)F)c2)nc2ccc(N3CCCC3)cc12 (stereo not drawn),38.1%
16,Nc1nnc2cc(Cl)ccc2n1,90.1%
17,OC1(c2ccc(Cl)c(C(F)(F)F)c2)CCN(CCCC(c2ccc(F)cc2)c2ccc(F)cc2)CC1,-91.3% (active)
18,Clc1ccc(N2N=C(c3cccc(Nc4ccncc4)c3)CC2c2ccccc2)cc1 (stereo not drawn),86.1%
19,CC1=NNC(=O)C1CCC(=O)N/N=C(\C)c1ccc2ccccc2c1 (stereo not drawn),102%
20,COc1c(Cl)cc(Cl)c2ccc(C=C3C(=O)N(C)C(=O)N(C)C3=O)nc12,99.3%
21,Cn1c(COC(=O)NCCN2CCOCC2)nc2c(N3CCOCC3)nc(-c3ccccc3)nc21,-81.2% (active)
22,COc1ccc(C(O)c2cc3c(N)c(C(=O)Nc4ccc(Br)cc4)sc3nc2C)cc1 (stereo not drawn),36%
23,O=c1[nH]c2c(s1)CCCC2CN1CCCCC1 (stereo not drawn),103%
